In PubChem BioAssay (NCATS):
A number with no mark means an inactive call. Active and inactive are the calls of the source. Calls follow the shape of the dose curve; as a rule, active = well fitted curve in the direction sought with a large enough effect; inconclusive = small, poorly fitted or top-dose-only effect, or effect the other way, or another doubt; inactive = no such curve, though single readings can be large or run the other way.

Assay: qHTS for Inhibitors of Cell Surface uPA Generation: Validation Assay (AID 493164);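 also: RAW 264.7 macrophage cells exposed to compound for 18 h; 0% is about no effect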
Settings: mouse cells, plasminogen activation; series mostly up to 38.3 µM; activity change: at the top concentration
Excerpt: NIH Chemical Genomics Center [NCGC]
NIH Molecular Libraries Probe Centers Network [MLPCN]
Assay Submitter (PI): Thomas Bugge
The overall objective of this project is to perform a quantitative high throughput screen (qHTS) to identify novel compounds that inhibit the generation of cell surface urokinase activity. The urokinase plasminogen activator (uPA) is one of the two primary endogenous systems that mediate plasminogen activation into plasmin. Members of this system, including uPA and its receptor (uPAR), are overexpressed in several malignant tumors. This system plays a major role in adhesion, migration, invasion and metastasis of cancer cells. Small molecule inhibitors of the uPA system will serve as probes to understand the molecular mechanisms of the uPA cascade and better understanding the microenvironmental circumstances that facilitate the activation of plasminogen by uPA, and finally may provide novel candidate agents for anticancer drug therapy.
[…] […] Upon inhibition of the uPA activation cascade, the subsequent cell surface uPA activity-dependent translocation of LF into the cytoplasm is inhibited. ATP-Lite is used to measure intracellular ATP concentrations, which remain increased if LF entry into the cytoplasm is inhibited. This validation assay was performed using a small set of validation compounds.
uPA assay protocol summary:
RAW 264.7 cells were maintained in DMEM medium (Invitrogen, Carlsbad, CA) at 37C under a humidified atmosphere containing 5% CO2 and 95% air. The medium contained 10% FBS, 1 mM sodium pyruvate and 50 U/ml penicillin/streptamycin (Invitrogen, Carlsbad, CA). All compounds were screened as 7-point titration from 2.45 nM to 38.3 uM final concentration. The assay was performed in 1536-well format plate as follows:
1.Dispensing RAW 264.7 cells into 1536-well, white walled tissue culture plates at a density of 4000 cells/well (4 uL).
2.Incubation at 37 C in a 5% CO2 incubator overnight.
3.Serially diluting compounds (1:5 serial dilution; 0.0024 uM to […] final concentration) in 23 nl DMSO.
5.Incubating the compound and reagent-treated plates for 18 hours at 37 C in a 5% CO2 incubator.
6.Adding ATP-Lite (3 ul).
7.Reading plates by ViewLux with an exposure length of 5 seconds.

Compound | activity change | outcome
O=C(CCCN1CCC2(CC1)C(=O)NCN2c1ccccc1)c1ccc(F)cc1 | 0.392% | –
COc1ccc2c(c1OC)C(=O)O[C@H]2[C@@H]1c2cc3c(cc2CCN1C)OCO3 | -0.362% | –
Cc1ncsc1CCCl | -0.82% | –
CCCCC/C=C\C/C=C\C/C=C\C/C=C\CCCC(=O)NCC(=O)O | 0.0917% | –
CC(NC(C)(C)C)C(=O)c1cccc(Cl)c1 (stereo not given) | -0.503% | –
CC(C)c1cccc(C(C)C)c1O | -0.621% | –
C=C(C)[C@H]1CN[C@H](C(=O)O)[C@H]1CC(=O)O | -1.49% | –
CC(C)N(CCC(C(N)=O)(c1ccccc1)c1ccccn1)C(C)C (stereo not given) | – | inactive
O=C(O)CCCc1ccc(N(CCCl)CCCl)cc1 | 1.94% | –
NCCc1ccc(O)cc1 | -1.96% | –
O=P1(N(CCCl)CCCl)NCCCO1 (stereo not given) | -0.775% | –
CC(C)(C)NCC(O)c1ccccc1Cl (stereo not given) | 0.654% | –
CN1C(=O)CCS(=O)(=O)C1c1ccc(Cl)cc1 (stereo not given) | -0.417% | –
CCC1(c2ccc(N)cc2)CCC(=O)NC1=O (stereo not given) | -0.677% | –
O=c1[nH]oc2c1CCNC2 | -0.801% | –
